# Most compounds without a hit are left out; they make up all but 3.8% or so of the library.
# Pemphigus Ab inh – blocks pemphigus antibody binding to human desmoglein-3. DSG3-coupled beads, scFv-anti-DSG3-GFP binding, flow cytometry; hits give low values. actives 0.48% (n = 310,000). binding (percent of control), % at 10 µM;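 active = binding more than 3 SD below its plate's average and above zero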;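 note: hits lower antibody fragment binding to DSG3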
# PAFAH1B2 FP inh – blocks human PAF acetylhydrolase 1b catalytic subunit 2. recombinant PAFAH1B2, FP-rhodamine activity probe, fluorescence polarization. inhibition, % at 3.39 µM. actives 1.2% (n = 340,000). AID 492953;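 active = inhibition above the mean of all tested compounds plus 3 SD, cut at about 24% in these data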;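 note: 0% = enzyme with DMSO and 100% = wells lacking PAFAH1B2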
# Target sequence (P68402 whole entry, looked up): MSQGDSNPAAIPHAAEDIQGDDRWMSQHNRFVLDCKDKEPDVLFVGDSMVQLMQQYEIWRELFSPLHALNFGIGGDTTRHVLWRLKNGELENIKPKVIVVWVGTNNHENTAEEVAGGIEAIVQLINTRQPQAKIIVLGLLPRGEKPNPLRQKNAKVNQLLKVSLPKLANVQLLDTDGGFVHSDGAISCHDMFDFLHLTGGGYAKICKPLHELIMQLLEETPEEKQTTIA
# PfM18AAP inh – blocks P. falciparum M18 aspartyl aminopeptidase | recombinant PfM18AAP, H-Glu-NHMec fluorogenic cleavage | inhibition, % at 7.35 µM | actives 1.2% (n = 290,000);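 active = inhibition above the campaign mean inhibition over all tested compounds plus 3 SD, cut at about 28% in these data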;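 note: 0% = plate median of test compound wells and 100% = 2 mM ZnCl2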
# pPAFAH inh – inhibitors of human plasma PAF acetylhydrolase (pPAFAH); actives 1.5% (n = 330,000); inhibition, % at 3.39 µM; recombinant pPAFAH, FP-rhodamine probe fluorescence polarization; Q13093;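 active = inhibition above the mean inhibition across the screen plus 3 SD, cut at about 25% in these data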;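 note: inhibitors block binding of the rhodamine activity-based probe so polarization drops; 0% = enzyme with DMSO and 100% = wells lacking pPAFAH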
# PAFAH1B3 FP inh – PAFAH1B3 (human) inhibition | Q15102 | recombinant PAFAH1B3, FP-rhodamine probe, fluorescence polarization | inhibition, % at 3.39 µM | actives 0.28% (n = 340,000) | AID 492972;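 active = inhibition above the screen-wide average of all tested compounds plus 3 SD, cut at about 25% in these data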;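 note: 0% = enzyme with DMSO only and 100% = wells lacking PAFAH1B3 protein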
# Target sequence (Q15102 whole entry, looked up): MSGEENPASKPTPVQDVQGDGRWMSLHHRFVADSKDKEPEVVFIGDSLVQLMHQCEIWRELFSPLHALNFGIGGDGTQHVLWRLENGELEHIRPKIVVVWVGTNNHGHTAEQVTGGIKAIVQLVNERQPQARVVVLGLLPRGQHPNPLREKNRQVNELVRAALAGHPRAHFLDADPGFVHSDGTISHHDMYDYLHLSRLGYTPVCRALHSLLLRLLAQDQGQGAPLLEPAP
# PAFAH2 inh – inhibitors of human PAFAH2; recombinant PAFAH2, FP-rhodamine activity probe, fluorescence polarization; inhibition, % at 3.39 µM; actives 0.99% (n = 340,000); AID 492956;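 active = inhibition above the mean over all tested compounds plus 3 SD, cut at about 30% in these data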;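 note: inhibitors block probe labeling of enzyme so polarization drops; 0% = enzyme with DMSO and 100% = wells lacking PAFAH2 protein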
# PAFAH2 confirm – PAFAH2 (human) inhibition, confirmed. shares compounds with PAFAH2 inh. recombinant PAFAH2, FP-rhodamine activity probe, fluorescence polarization. inhibition, % at 3.39 µM. actives 65% (n = 2,300). AID 493030;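 active = mean inhibition over three repeats above a set limit taken from the earlier primary screen, cut at about 30% in these data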;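 note: inhibitor blocks binding of rhodamine activity probe so polarization falls; 0% = enzyme with DMSO and 100% = wells lacking PAFAH2 protein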
# * hit, by the source's call; . = no result given.
SMILES,Pemphigus Ab inh,PAFAH1B2 FP inh,PfM18AAP inh,pPAFAH inh,PAFAH1B3 FP inh,PAFAH2 inh,PAFAH2 confirm
c1cc(N2CCCCC2)nc(N2CCCCC2)n1,91,2,.,.,9,-3,.
COc1ccc(C(=O)c2ccsc2N)cc1,94,11,11,16,9,30*,0
COc1cccc(/C=C/C(=O)OCC(=O)Nc2ccc(Cl)c(S(=O)(=O)N(C)C)c2)c1,101,-2,-8,2,-1,68*,69*
Nc1ccc(N=Nc2ccccc2)c(N)n1,.,-1,-9,2,9,1,.
COC(=O)c1ccccc1S(=O)(=O)N1CCC(C(=O)Nc2ccccc2N2CCOCC2)CC1,101,-2,.,.,6,4,.
C[C@H]1CN([C@@H](C)CO)C(=O)CCCn2nncc2CO[C@@H]1CN(C)S(=O)(=O)c1ccc(Oc2ccccc2)nc1,106,.,.,.,.,.,.
O=C(N=C1SCC(=O)N1c1ccccc1Cl)c1ccccc1,103,-3,2,.,-15,-8,.
O=C(COC(=O)c1cccs1)Nc1ccccc1[N+](=O)[O-],98,3,0,2,-3,75*,68*
O=C(COC(=O)c1cccc(S(=O)(=O)N2CCOCC2)c1)Nc1ccc(Cl)cn1,105,2,.,3,5,64*,47*
N/C(Cc1cccc2ccccc12)=N\OC(=O)c1ccc2c(c1)OCO2,104,-1,-3,4,1,81*,78*
Cc1ccc2nc(N3CCN(C(=O)CCCC(=O)O)CC3)nc(-c3ccccc3)c2c1,91,-4,16,5,6,-3,.
Fc1ccc(-c2nnc(SCc3cccnc3)o2)cc1,.,.,-16,-2,.,.,.
Cc1ccc(/C=c2\sc3nc(-c4ccco4)nn3c2=O)o1,101,5,12,20,9,39*,1
O=C(COC(=O)/C=C/c1ccc(F)cc1)Nc1cc(C(F)(F)F)ccc1N1CCOCC1,99,1,-9,13,2,-1,.
O=C(COC(=O)/C=C/c1ccccc1[N+](=O)[O-])NC1CC1,79,7,-1,20,-4,36*,23
CCn1c2ccccc2c2cc(NC(=O)COC(=O)c3ccccc3F)ccc21,108,-1,-11,15,6,2,.
O=C1/C(=C\c2ccco2)CCC/C1=C\c1ccco1,151,-2,22,17,-2,12,.
COc1cccc(/C=C/C(=O)OCC(=O)NC2CC2)c1OC,92,5,.,6,16,68*,58*
CCOc1ccc(S(=O)(=O)N2CN(c3cccc(C(C)=O)c3)c3nc4ccccc4nc32)cc1,.,-1,.,4,-6,12,.
CC[n+]1c(/C=C/N(C)c2ccccc2)oc2ccccc21,188,0,15,6,0,1,.
CC1Cc2ccccc2N1C(=O)CN(C)CC(=O)Nc1cccc(F)c1 (configuration not stated),99,5,.,3,-3,2,.
Cc1ccc(C)c(SCC(=O)NC(=O)NCc2ccccc2)c1,129,5,0,3,7,10,.
Cc1ccc(N2C(=O)CC(Sc3ccccc3C(=O)O)C2=O)cc1 (configuration not stated),95,0,-30,4,2,92*,-8
O=C(COC(=O)c1ccc2c(c1)OCO2)Nc1ccccc1F,101,2,.,6,7,54*,49*
O=C1CC(c2cccc([N+](=O)[O-])c2)c2cc3c(cc2N1)CCC3 (configuration not stated),95,7,1,13,6,3,.
SMILES,Pemphigus Ab inh,PAFAH1B2 FP inh,PfM18AAP inh,pPAFAH inh,PAFAH1B3 FP inh,PAFAH2 inh,PAFAH2 confirm
N#CC1(C#N)C(c2ccccc2)OC23CCCCC2C1(C#N)C(=N)O3 (configuration not stated),117,15,13,16,20,26,.
O=C(COC(=O)/C=C/c1cccc(Cl)c1)NC1CC1,100,1,.,2,1,31*,19
O=C1C2C3C=CC(O3)C2C(=O)N1N=C1CCCCC1 (configuration not stated),87,0,.,.,2,-1,.
COC(=O)c1cc(Cc2ccc(N)c(C(=O)OC)c2)ccc1N,97,1,6,14,6,6,.
Cc1ccsc1C(=O)OCC(=O)Nc1cccc(S(=O)(=O)N2CCOCC2)c1,105,-3,-5,6,-4,77*,58*
Cc1cc(=O)oc2cc(NC(=O)c3ccccc3Cl)ccc12,110,1,0,-1,-3,0,.
CCOc1ncccc1C(=O)OCC(=O)Nc1ccc(Cl)cn1,89,3,.,24,6,46*,29
CC(C)c1ncc(CO)n1Cc1c(Cl)cccc1Cl,103,.,.,.,.,.,.
O=C(NC(=S)Nc1ccc(Cl)c(C(=O)O)c1)c1ccco1,102,-1,16,5,8,6,.
Nc1c(C(=O)OCC2CCCO2)c2nc3ccccc3nc2n1-c1ccc2c(c1)OCCO2 (configuration not stated),.,.,5,4,.,.,.
O=C(CN1CCN(S(=O)(=O)c2ccc3ccccc3c2)CC1)Nc1ccc2c(c1)CCC2,116,-8,1,-6,1,-2,.
O=C(COC(=O)C1=COCCO1)NC1CCCCC1,96,3,.,2,2,57*,55*
CC1CCCC(NC(=O)COC(=O)/C=C/c2ccc([N+](=O)[O-])cc2)C1C (configuration not stated),.,5,.,11,9,62*,20
CCC(C)c1ccc(NC(=O)COC(=O)C2=COCCO2)cc1 (configuration not stated),100,3,5,2,-3,69*,58*
COc1ccc(/C=C/C(=O)ONC2=NCCCCC2)cc1OC,95,2,1,4,-1,51*,44*
COc1cc2c(cc1OC)-c1cc(OCc3cccnc3)nc(=O)n1CC2,151,1,6,.,-7,61*,54*
CN(C(=O)c1ccccc1C(=O)OCC(=O)Nc1ccc(OC(F)F)cc1)c1ccccc1,97,-3,.,15,3,65*,56*
O=C(NC1CC1)c1ccc(F)cc1Cl,114,0,0,3,0,-5,.
CCN(CC)c1ccc(C(=O)Nc2cccc(F)c2)cc1,90,3,-9,15,1,38*,42*
CCOc1cccc(C2C(C#N)=C(N)Oc3cc(C)[nH]c(=O)c32)c1OCC (configuration not stated),99,6,-17,9,0,-2,.
CCCC[C@@H]1CNCCN1CC1(c2ccccc2)CC1,108,3,.,0,1,1,.
N/C(=N\OC(=O)c1ccc2c(c1)OCO2)c1cccc(Br)c1,117,-1,0,0,2,55*,49*

# Source: PubChem
